Out of some 39,000 compounds screened, about 1,500 (3.8%) were called active. The full list was thinned out, with actives kept by preference.
What follows are compounds tested on HSkMC (human skeletal muscle cells) (assay: cytotoxicity call (relative viability < 0.9)). Conditions: 10 µM.
[N-]=[N+]=NCc1ccccc1C[C@@]1(C(=O)NCCN2CCOCC2)N=C(c2ccc(OCCCO)cc2)O[C@@H]1c1ccccc1N=[N+]=[N-] was tested, and the cytotoxicity call was “inactive”.
With Cl.Cn1c(CCCC(=O)O)nc2cc(N(CCCl)CCCl)ccc21 the cytotoxicity call was “inactive”.
With COP(=O)(OC)OC(Br)C(Cl)(Cl)Br (configuration not stated) the cytotoxicity call was “inactive”.
CN1CCc2cc3c(cc2[C@@H]1O)OCO3 was tested, and the cytotoxicity call was “inactive”.
For CCCCCCCCCCCCCC(=O)O[C@@H]1[C@@H](C)[C@@]2(O)[C@@H](C=C(CO)C[C@]3(O)C(=O)C(C)=C[C@@H]23)[C@@H]2C(C)(C)[C@]12OC(C)=O, the cytotoxicity call was “active”.
In the case of CCCCCCCCCC(=O)O[C@@H]1[C@@H](C)[C@]2(O)[C@@H](C=C(CO)C[C@]3(O)C(=O)C(C)=C[C@@H]23)[C@@H]2C(C)(C)[C@@]12OC(=O)CCCCCCCCC, the cytotoxicity call is reported as “active”.
For O=C(O)[C@H]1[C@H](C(=O)O)[C@H]2CC[C@@H]1O2, the cytotoxicity call was “inactive”.
CC(=O)OC1CC2(C)C(c3ccoc3)CC3OC32C2(C)C(=O)C(O)=C3C(C)(C)C(=O)C=CC3(C)C12 (configuration not stated) was tested, and the cytotoxicity call was “active”.
For CO[C@H]1[C@H](O)[C@@H](O[C@H]2[C@@H](C)O[C@@H](O[C@H]3[C@H](C)O[C@H](O[C@H]4CC[C@@]5(C)[C@@H](CC[C@@]6(O)[C@@H]5C[C@@H](O)[C@]5(C)[C@]6(O)CC[C@@]5(O)[C@@H](C)O)C4)C[C@@H]3OC)C[C@H]2OC)O[C@@H](C)[C@H]1O, the cytotoxicity call was “inactive”.
CCCCCCCCCCCCCCCC[N+](C)(C)C.[Br-] was tested, and the cytotoxicity call was “active”.
In the case of CCNC(=O)[C@H]1O[C@H](n2cnc3c(N)ncnc32)[C@@H](O)[C@@H]1O, the cytotoxicity call is reported as “inactive”.
In the case of CN1C(=O)NC(=O)/C(=C\C=C\c2ccco2)C1=O, the cytotoxicity call is reported as “inactive”.
For COc1cc(C2c3cc4c(cc3C(O)C3COC(=O)C23)OCO4)cc(OC)c1OC (configuration not stated), the cytotoxicity call was “inactive”.
For Cc1ncc(CNC(=O)N(CCCl)[NH2+][O-])c(N)n1, the cytotoxicity call was “inactive”.
O=C1C[C@@H](c2ccncc2)C2(CCNCC2)N1 was tested, and the cytotoxicity call was “inactive”.
For COC(=O)C[C@](O)(CCC(C)(C)O)C(=O)O[C@@H]1C(OC)=C[C@]23CCCN2CCc2cc4c(cc2[C@H]13)OCO4, the cytotoxicity call was “active”.
For CC(C)(O)/C=C/C(=O)[C@](C)(O)[C@H]1[C@H](O)C[C@@]2(C)[C@H]3CC=C4[C@@H](CC(=O)C(=O)C4(C)C)[C@]3(C)C(=O)C[C@]12C, the cytotoxicity call was “active”.
For NCc1[nH]nc2cc(F)ccc12, the cytotoxicity call was “inactive”.
In the case of CC(=CCn1c[n+](C)c2c(N)ncnc21)CCC1(C)C(C)CCC2(C)C(C)=CCCC21.[Cl-] (configuration not stated), the cytotoxicity call is reported as “inactive”.
With CCCCCCCCCCCCCCCC[n+]1ccccc1 the cytotoxicity call was “active”.
In the case of O=C(NC(=O)c1c(F)cccc1F)Nc1cc(Cl)c(OC(F)(F)C(F)C(F)(F)F)cc1Cl (configuration not stated), the cytotoxicity call is reported as “inactive”.
With CC(=O)OC1C(=O)C2(C)C(O)CC3OCC3(OC(C)=O)C2C(OC(=O)c2ccccc2)C2(O)CC(O)C(C)=C1C2(C)C (configuration not stated) the cytotoxicity call was “inactive”.
With COC(=O)[C@@]1(Cc2ccccc2CN=[N+]=[N-])N=C(c2ccc(OCCCO)cc2)O[C@H]1c1ccccc1N=[N+]=[N-] the cytotoxicity call was “inactive”.
With CC12CC(=O)C3C(CCC4=CC(=O)CCC43C)C1CCC2=O (configuration not stated) the cytotoxicity call was “inactive”.
With N[C@]1(C(=O)O)CC[C@@H](C(=O)O)C1 the cytotoxicity call was “inactive”.
With NCc1cc(=O)[nH]o1 the cytotoxicity call was “inactive”.
Nc1ccccc1-c1ccccc1 was tested, and the cytotoxicity call was “inactive”.
With O=c1[nH]c2ccccc2n1CCCN1CCC(n2c(=O)[nH]c3cc(Cl)ccc32)CC1 the cytotoxicity call was “inactive”.
With C=C(C)[C@H]1CN[C@H](C(=O)O)[C@H]1CC(=O)O the cytotoxicity call was “inactive”.
For O=C1C=C2C(=CCO[C@@H]2O)O1, the cytotoxicity call was “inactive”.
With CCC(C(=O)[O-])C1CCC(C)C(C(C)C(O)C(C)C(=O)C(CC)C2OC3(C=CC(O)C4(CCC(C)(C5CCC(O)(CC)C(C)O5)O4)O3)C(C)CC2C)O1.[Na+] (configuration not stated) the cytotoxicity call was “inactive”.
In the case of O=C1[O][SbH]23[O]C(=O)[C@H]([O]2)[C@H]2[O][SbH]4([O]C(=O)[C@H]([O]4)[C@H]1[O]3)[O]C2=O, the cytotoxicity call is reported as “active”.
In the case of CO[C@H]1C[C@H](O[C@H]2CC[C@]3(C=O)[C@H]4CC[C@]5(C)[C@@H](C6=CC(=O)OC6)CC[C@]5(O)[C@@H]4CC[C@]3(O)C2)O[C@H](C)[C@H]1O, the cytotoxicity call is reported as “active”.
With COC(=O)[C@@H](N)CCCNC(N)=N[N+](=O)[O-] the cytotoxicity call was “inactive”.
CCCCOC(=O)C1=CC(=O)CC(C)(C)O1 was tested, and the cytotoxicity call was “inactive”.
CC[C@@H](C)[C@H]1NC(=O)C(C(C)=O)=C1O was tested, and the cytotoxicity call was “inactive”.
C[C@]12CCC(=O)C[C@@H]1CC[C@@H]1[C@@H]2CC[C@]2(C)C(=O)CC[C@@H]12 [5alpha-ANDROSTAN-3,17-DIONE ] was tested, and the cytotoxicity call was “inactive”.
For COC(N)=O, the cytotoxicity call was “inactive”.
For CNc1ccc2oc(C[C@H]3O[C@@]4(CC[C@H]3C)O[C@H]([C@H](C)C(=O)c3ccc[nH]3)[C@H](C)C[C@H]4C)nc2c1C(=O)O, the cytotoxicity call was “active”.
With CN1[C@@H](CO)[C@@H]2c3ccccc3NC[C@@H]21 the cytotoxicity call was “inactive”.
CCC1CN2CCc3cc(OC)c(OC)cc3C2CC1CC1NCCc2cc(OC)c(OC)cc21.Cl.Cl (configuration not stated) was tested, and the cytotoxicity call was “inactive”.
For C[C@]12CC[C@](C)(O1)[C@H](C(=O)O)[C@@H]2C(=O)O, the cytotoxicity call was “inactive”.
For CC(C)C12OC1C1OC13C1(C)CCC4=C(COC4=O)C1CC1OC13C2O (configuration not stated), the cytotoxicity call was “inactive”.
In the case of CC[C@@H](C)C(=O)O[C@H]1[C@H](O)[C@H]2[C@@H](CN3C[C@@H](C)CC[C@@H]3[C@@]2(C)O)[C@H]2C[C@]34O[C@]5(O)[C@@H](OC(=O)[C@@](C)(O)[C@@H](C)O)CC[C@@]3(C)[C@@H]5[C@@H](OC(C)=O)[C@@H](OC(C)=O)[C@@H]4[C@@]21O, the cytotoxicity call is reported as “inactive”.
In the case of C[C@@H]1CN([C@H](C)CO)C(=O)CCCn2nncc2CO[C@@H]1CN(C)C(=O)Oc1cccc2ccccc12, the cytotoxicity call is reported as “inactive”.
With Cc1ccc(OC(=O)N(C)C[C@@H]2OCc3ccccc3-c3c(n(C)c4ccccc34)C(=O)N([C@H](C)CO)C[C@H]2C)cc1 the cytotoxicity call was “inactive”.
O=C(O)CC[C@@H](CP(=O)(O)O)C(=O)O was tested, and the cytotoxicity call was “inactive”.
In the case of C=C(C)C1C2OC(=O)C1C1(O)CC3OC34C(=O)OC2C14C (configuration not stated), the cytotoxicity call is reported as “inactive”.
With C[N+](C)(C)CCCCCCCCCC[N+](C)(C)C.[Br-].[Br-] the cytotoxicity call was “inactive”.
With CC(=O)[O][Hg][c]1ccccc1 the cytotoxicity call was “active”.
For O=C1CC2OCC=C3CN4CCC56c7ccccc7N1C5C2C3CC46.O=S(=O)(O)O (configuration not stated), the cytotoxicity call was “inactive”.
In the case of O=C(CCCN1CCC2(CC1)C(=O)N(Cc1cccc(F)c1)CN2c1ccccc1)c1ccc(F)cc1, the cytotoxicity call is reported as “inactive”.
In the case of CC(=O)O[C@@]12CO[C@@H]1C[C@H](O)[C@@]1(C)C(=O)[C@H](O)C3=C(C)[C@@H](OC(=O)[C@H](O)[C@@H](NC(=O)c4ccccc4)c4ccccc4)C[C@](O)([C@@H](OC(=O)c4ccccc4)[C@H]21)C3(C)C, the cytotoxicity call is reported as “inactive”.
CCC1=C[C@@H]2[C@H](C1)C[C@]2(CN)CC(=O)O was tested, and the cytotoxicity call was “inactive”.
For CC(=O)O.Cc1cc2c(C(C)C)c(O)c(O)c(C=O)c2c(O)c1-c1c(C)cc2c(C(C)C)c(O)c(O)c(C=O)c2c1O, the cytotoxicity call was “inactive”.
For CC(N)(Cc1ccccc1)c1ccccc1 (configuration not stated), the cytotoxicity call was “inactive”.
In the case of COc1cc2c(cc1OC)C1C(=O)c3ccc4oc(C(C)C)cc4c3OC1CO2 (configuration not stated), the cytotoxicity call is reported as “inactive”.

From the antibiotic and cytotoxicity screens of Wong et al. (2023)
